# Assay results as given in PubChem BioAssay (Tox21).
# A number with no mark means an inactive call. Records with an inconclusive call do not appear. A call without a number means that no potency is given here. The source made the active and inactive calls. Unless noted, the call rests on the fitted dose curve; in most records, active means well fitted curve in the direction sought with a large enough effect in the repeat runs; inconclusive means weak or mixed curves; inactive means no such curve, though single readings can be large; an effect the other way counts as inactive or inconclusive.
# Columns and labels:
# [1] = qHTS assay to identify small molecule agonists of the hypoxia (HIF-1) signaling pathway - cell viability counter screen (AID 1224844; calls by dose curve; further: nearly all actives have a fitted effect of over 50% in size)
# How it was run: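 Same wells as the HIF-1 reporter screen; ME-180 cells carrying HRE-bla, 17 hr treatment at 37C; CellTiter-Glo luminescence read after 30 min at room temperature.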
# [2] = qHTS assay to identify small molecule agonists of H2AX (AID 1224845; active means well fitted activation curve with a large enough effect in the signal ratio in the repeat runs, not every such curve was filed as active; the % refers to the signal ratio)
# How it was run: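 Wild-type CHO-K1 cells plated overnight, then exposed 3 hr at 37C to compounds at 15 concentrations (0.76% DMSO). Lysed, then HTRF anti-pH2AX(S139)-cryptate/anti-H2AX-d2 detection after 24 hr at room temperature; emissions 665 and 620 nm.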
# [3] = qHTS assay to identify small molecule agonists of the hypoxia (HIF-1) signaling pathway (AID 1224846; active means well fitted activation curve with a large enough effect in the signal ratio in the repeat runs, not every such curve was filed as active; the % refers to the signal ratio)
# How it was run: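 In ME-180 cells bearing an HRE-bla construct, 17 h treatment with DMSO-dissolved compounds at 37C was followed by CCF4-AM loading to quantify reporter induction.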
# [4] = qHTS RealTime-Glo MT Cell Viability Assay in HepG2 cells - 24 hour (AID 1224867); further: nearly all actives have a fitted effect of over 50% in size
# How it was run: (§1)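 Cell number in HepG2 cultures estimated from NanoLuc luminescence generated by metabolic reduction of a prosubstrate by living cells. The homogeneous, nonlytic format allowed repeated reads at 0, 8, 16, 24, 32 and 40 h of compound exposure.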
# [5] = qHTS RealTime-Glo MT Cell Viability Assay in HEK293 cells - 32 hour (AID 1224868); further: top concentration of the series differs between compounds; nearly all actives have a fitted effect of over 50% in size
# How it was run: (§2)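 Homogeneous bioluminescent viability format in HEK293 cells (600 cells/well). Following 5 h at 37 C/5% CO2, 23 nL compound was pintooled; the signal was measured repeatedly during 40 h incubation.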
# [6] = A CellTox Green Cytotoxicity Assay to monitor cytotoxicity in HEK293 cells - 0 hour (AID 1224869); further: nearly all actives have a fitted effect of over 50% in size
# How it was run: (§3)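 Homogeneous no-lysis format: HEK293 cell suspension mixed with CellTox Green reagent, seeded, incubated 5 h at 37 C/5% CO2, then dosed by pintool with compound in DMSO.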
# [7] = qHTS RealTime-Glo MT Cell Viability Assay in HEK293 cells - 16 hour (AID 1224872)
# How it was run: as §2
# [8] = qHTS RealTime-Glo MT Cell Viability Assay in HEK293 cells - 40 hour (AID 1224874); conditions: RealTime-Glo luminescence; max response: stronger effect = lower value; further: nearly all actives have a fitted effect of over 50% in size
# How it was run: (§4)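 Measured as luminescence from the same continuously cultured HEK293 wells at successive time points (0, 8, 16, 24, 32, 40 h) after compound addition. Reagent present from seeding; dosing at 5 h; incubation 37 C.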
# [9] = A CellTox Green Cytotoxicity Assay to monitor cytotoxicity in HEK293 cells - 24 hour (AID 1224875); further: nearly all actives have a fitted effect of over 45% in size; further: potency means the concentration at half of the fitted maximal effect
# How it was run: as §3
# [10] = A CellTox Green Cytotoxicity Assay to monitor cytotoxicity in HepG2 cells - 16 hour (AID 1224876); further: nearly all actives have a fitted effect of over 45% in size
# How it was run: (§5)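 Fluorescent DNA-binding dye, 600 HepG2 cells/well, 5 h preincubation then compound in DMSO; same plates read at 0–40 h, 37 C.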
# [11] = qHTS RealTime-Glo MT Cell Viability Assay in HepG2 cells - 32 hour (AID 1224877); further: nearly all actives have a fitted effect of over 55% in size
# How it was run: as §1
# [12] = A CellTox Green Cytotoxicity Assay to monitor cytotoxicity in HepG2 cells - 24 hour (AID 1224878); further: nearly all actives have a fitted effect of over 45% in size
# How it was run: as §5
# [13] = A CellTox Green Cytotoxicity Assay to monitor cytotoxicity in HepG2 cells - 40 hour (AID 1224879); further: nearly all actives have a fitted effect of over 40% in size
# How it was run: as §5
# [14] = qHTS RealTime-Glo MT Cell Viability Assay in HEK293 cells - 0 hour (AID 1224880); further: top concentration of the series differs between compounds; nearly all actives have a fitted effect of over 45% in size
# How it was run: as §4
# [15] = qHTS RealTime-Glo MT Cell Viability Assay in HepG2 cells - 40 hour (AID 1224870); further: nearly all actives have a fitted effect of over 50% in size
# How it was run: (§6)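 HepG2 cells mixed with RealTime-Glo MT reagents (NanoLuc plus cell-permeant prosubstrate) were seeded at 600 cells/well, incubated 5 h at 37 C/5% CO2, then pinned with compounds in DMSO; nonlytic luminescence tracked viability during 40 h treatment.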
# [16] = A CellTox Green Cytotoxicity Assay to monitor cytotoxicity in HEK293 cells - 40 hour (AID 1224871); further: nearly all actives have a fitted effect of over 45% in size; further: potency means the concentration at half of the fitted maximal effect
# How it was run: as §3
# [17] = qHTS RealTime-Glo MT Cell Viability Assay in HepG2 cells - 8 hour (AID 1224873); further: nearly all actives have a fitted effect of over 55% in size
# How it was run: as §6
# [18] = qHTS assay to identify small molecule antagonists of the estrogen related receptor (ERR) signaling pathway from Tox21 library (AID 1224848); further: nearly all actives have a fitted effect of over 50% in size
# How it was run: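 First, 2,000 ERR cells per well were plated and held 6 h at 37 C/5% CO2. Next, compounds in DMSO were pinned in and left 18 h at 37 C. Finally, ONE-Glo was added and luminescence read after 30 min at room temperature.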
# [19] = qHTS assay to identify small molecule agonists of the estrogen related receptor (ERR) signaling pathway from Tox21 library (AID 1224849; calls by dose curve; further: nearly all actives have a fitted effect of over 15% in size); conditions: ERR reporter cell line, ONE-Glo luciferase, 18 h; at 92.4 µM (top of the series) unless noted
# How it was run: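 Reporter cells (ERR, NTP source) treated with Tox21 10K compounds 18 h, 37 C. Readout: ONE-Glo luminescence, 30 min RT.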
# [20] = qHTS assay to identify small molecule agonists of H2AX - cell viability counter screen (AID 1224847; calls by dose curve; further: top concentration of the series differs between compounds; nearly all actives have a fitted effect of over 30% in size)
# How it was run: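 Compounds tested at 15 concentrations were incubated 3 hr at 37C with wild-type CHO-K1 cells; cellular ATP-based luminescence (CellTiter-Glo) indicated viability.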
SMILES,Potency [1],Potency [2],outcome [3],Potency [4],Potency [5],Potency [6],Potency [7],max response [8] [%],Potency [9],Potency [10],Potency [11],Potency [12],Potency [13],Potency [14],Potency [15],Potency [16],Potency [17],Potency [18],"activity change, positive = activation [19]",Potency [20]
N#Cc1c(F)cccc1F,inactive,inactive,inactive,inactive,inactive,inactive,inactive,-15.1,inactive,inactive,inactive,inactive,inactive,inactive,–,–,–,–,–,–
C=C(C)C(=O)OC(C)C,inactive,inactive,inactive,–,inactive,inactive,–,6,inactive,inactive,inactive,inactive,inactive,inactive,inactive,inactive,inactive,–,–,–
CC[C@H](C)[C@H](N)C(=O)O,inactive,inactive,inactive,inactive,–,inactive,inactive,-1.16,inactive,inactive,inactive,–,inactive,inactive,inactive,–,inactive,inactive,5.77% [at 42.5 µM],–
O=C(O)c1cn(C2CC2)c2cc(Cl)c(F)cc2c1=O,inactive,inactive,inactive,inactive,–,–,–,–,–,–,inactive,inactive,inactive,–,–,–,–,–,–,inactive
O=C(Cl)c1c(Cl)cccc1Cl,inactive,inactive,inactive,–,inactive,inactive,inactive,-14.9,inactive,inactive,inactive,–,inactive,inactive,inactive,inactive,inactive,–,–,inactive
C=C(C)C(=O)OCCN(C)C,inactive,inactive,inactive,–,inactive,inactive,inactive,0.256,inactive,inactive,inactive,–,inactive,inactive,inactive,inactive,inactive,–,–,inactive
CCOC(=O)CC(=O)c1cc(F)c(Cl)nc1Cl,inactive,inactive,inactive,inactive,–,inactive,–,–,–,inactive,inactive,inactive,inactive,–,inactive,–,inactive,–,–,inactive
Cc1cccc(OCCOc2cccc(C)c2)c1,inactive,inactive,inactive,inactive,–,inactive,–,-15.5,inactive,–,inactive,–,–,inactive,inactive,inactive,inactive,inactive,10.4%,–
CCCCCCCCCC=O,inactive,inactive,inactive,–,–,inactive,–,7.4,inactive,inactive,inactive,inactive,inactive,inactive,inactive,inactive,inactive,–,–,inactive
Cc1cccc(C(C)(C)C)c1O,inactive,inactive,inactive,inactive,inactive,inactive,inactive,-2.49,–,inactive,inactive,inactive,–,inactive,inactive,–,inactive,–,–,–
CCCCCC/C=C/C=O,inactive,inactive,inactive,inactive,inactive,inactive,–,35.7,inactive,inactive,inactive,–,–,–,inactive,inactive,inactive,inactive,2.49%,–
CC[C@@H]1C[C@H](N(Cc2cc(C(F)(F)F)cc(C(F)(F)F)c2)C(C)=O)c2cc(C(F)(F)F)ccc2N1C(=O)OC(C)C,inactive,inactive,inactive,inactive,–,inactive,–,-22.8,inactive,–,inactive,inactive,inactive,inactive,–,inactive,inactive,–,–,–
CC1=CCC(C(C)C)C=C1 (configuration not stated),inactive,inactive,inactive,–,–,inactive,inactive,–,inactive,inactive,inactive,inactive,–,inactive,inactive,inactive,inactive,–,–,inactive
CNS(=O)(=O)Cc1ccc2[nH]cc(CCN(C)C)c2c1,inactive,inactive,inactive,inactive,inactive,inactive,inactive,2.61,inactive,–,inactive,inactive,inactive,inactive,inactive,inactive,inactive,–,–,–
CC(=O)/C(C)=C/C1C(C)=CCCC1(C)C (configuration not stated),inactive,inactive,–,inactive,inactive,inactive,inactive,-10.3,17.4 µM (active),–,inactive,–,–,inactive,inactive,17.4 µM (active),inactive,inactive,5.66%,inactive
Cc1ccc(C)o1,inactive,inactive,inactive,inactive,inactive,inactive,inactive,-14.9,inactive,inactive,inactive,inactive,inactive,inactive,–,inactive,inactive,inactive,0.55%,–
